Test results from PubChem BioAssay (NCATS).
Results filed as inconclusive are left out. A number with no mark means an inactive call. Active and inactive are the calls of the source. Calls follow the shape of the dose curve; as a rule, active = well fitted inhibition curve with a large enough effect; inconclusive = small, poorly fitted or top-dose-only effect; inactive = flat fitted curve, though single readings scatter.

System: W2
Assay: qHTS profiling for inhibitors of Plasmodium falciparum proliferation (AID 504749); also: nearly all actives have a fitted effect of over 60% in size;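 as to activity, negative = inhibition: 0% = DMSO vehicle and full inhibition = artemisinin control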
Conditions: P. falciparum in erythrocytes, SYBR Green DNA, 72 h; series mostly up to 28.7 µM; activity, negative = inhibition: at the top concentration
Summary of the method: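 Three-day growth assay of blood-stage parasites in erythrocytes (0.3% parasitemia, 2.5% hematocrit) at 37 C, 5% CO2, quantified by SYBR Green DNA staining after overnight detergent lysis.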
Potency is read from the fitted curve at half-maximal effect.

SMILES	Potency	activity, negative = inhibition
CC(=O)c1ccc2c(c1)N(CCCN1CCN(CCO)CC1)c1ccccc1S2	5.36 µM (active)	
CCC(=O)c1ccc2c(c1)N(CCCN1CCN(CCO)CC1)c1ccccc1S2	5.36 µM (active)	
CC[C@H]1OC(=O)[C@H](C)[C@@H](O[C@H]2C[C@@](C)(OC)[C@@H](O)[C@H](C)O2)[C@H](C)[C@@H](O[C@@H]2O[C@H](C)C[C@H](N(C)C)[C@H]2O)[C@](C)(O)C[C@@H](C)CN(C)[C@H](C)[C@@H](O)[C@]1(C)O	0.426 µM (active)	
OCC1(CO)COC(C(Cl)(Cl)Cl)OC1		7.59%
O=C(CCCN1CCN2CCCC2C1)c1ccc(F)cc1 (stereo not given)	6.01 µM (active)	
CC(=O)Nc1c(I)c(C(=O)O)c(I)c(N(C)C(C)=O)c1I		-34.9%
O=C1CCC(c2ccccc2)(C2CCN(Cc3ccccc3)CC2)C(=O)N1 (stereo not given)	6.75 µM (active)	
Cc1cccc(Nc2ncccc2C(=O)O)c1C		5.91%
CCOC(=O)[C@@H](N)CS		0.218%
CCOC(=O)c1cc(-c2ccccc2)nc2ccc(C)cc12		-1.45%
Cn1cc(NC(=O)c2cc(NC(=O)c3cc(NC=O)cn3C)cn2C)cc1C(=O)NCCC(=N)N	4.78 µM (active)	
COc1ccc2c(c1)OC(C)(C)C(c1ccccc1)C2c1ccc(OCCN2CCCC2)cc1 (stereo not given)	1.69 µM (active)	
Cn1c(=O)c2c(ncn2CCOC(=O)C(C)(C)Oc2ccc(Cl)cc2)n(C)c1=O		6.4%
CC(C)Cc1ccc([C@@H](C)C(=O)NS(C)(=O)=O)cc1		-2.87%
CC(=O)Oc1cccc(C(=O)O)c1OC(C)=O		-1.22%
CNC(=O)[C@H](Cc1c[nH]c2ccccc12)NC(=O)[C@@H](CC(=O)NO)CC(C)C	15.1 µM (active)	
c1ccc2c(c1)Sc1ccccc1N2CCN1CCCC1	1.69 µM (active)	
C[C@H](N)C(=O)N[C@@H](C)P(=O)(O)O		0.727%
CC1=CC(=C(c2ccc(N)cc2)c2ccc(N)cc2)C=CC1=N	0.536 µM (active)	
OCCOCCOCCO		14.5%
CCN(CC)C(=O)c1cccnc1		-8.17%
CNC(=O)c1c(I)c(C(=O)NCC(=O)Nc2c(I)c(C(=O)O)c(I)c(C(=O)NCCO)c2I)c(I)c(N(C)C(C)=O)c1I		12%
O=C1NCCN1c1ncc([N+](=O)[O-])s1		-3.57% [at 12.8 µM]
Cc1cc(C(=O)NCCc2ccc(S(=O)(=O)NC(=O)NN3CCCCCC3)cc2)no1		-0.34%
COc1ccc(/C=N/NC(=O)c2ccncc2)c(C(=O)O)c1OC		-0.623%
